According to PubChem BioAssay (NCI):
Compounds without any hit were thinned out: in the full panel of roughly 83,000, 20% have a hit.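 Percent growth is the endpoint: 0 to 100 indicates growth inhibition (40 means 60% inhibition), 0 means no net growth, and negative values indicate cell death.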 Values without a mark were called inactive. The calls were made as follows: active = growth percent below 10; inactive = the rest.

System: HL-60(TB) leukemia
Assay: NCI-60 one-dose screen, 48 h (100 = growth as untreated, 0 = no growth, -100 = all killed)
Conditions: 10 µM unless noted

Row | Compound | growth [%]
1 | NS(=O)(=O)c1ccc(Nc2nc(Nc3ccccc3)nc3nnc(SCC(=O)NC4CCCCC4)n23)cc1 | 106
2 | CS(=O)(=O)c1ccc(-n2cc(/C=C/C(=O)c3ccc(NC(=O)CO[N+](=O)[O-])cc3)c(-c3ccc(Cl)cc3)n2)cc1 | 109
3 | NS(=O)(=O)c1ccc(Nc2nc(N/N=C/C=C/c3ccccc3)nc(Nc3ccccc3)n2)cc1 | 38.6
4 | Cc1ccc(CSC2=C(Cl)CN(c3ccc(Cl)cc3)C2=O)cc1 | 110
